Screens deposited in PubChem by National Center for Advancing Translational Sciences (NCATS).
Sampled rows, rich in hits. Any-hit rate of the full collection: about 11%.
HCV inhibitor: blocks hepatitis C virus; Huh7.5.1 HCVcc-Cre infection, luciferase reporter, 44 h; Potency, µM (doses to about 41.8 µM), inactives show at the top dose activity change, negative = inhibition, usual class: inhibitors; hit rate 3.4% among 340,000; AID 651820; note: % is set by controls: 0 for no effect and ±100 for the full control effect
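Whole-lifecycle infectious HCVcc-Cre system; cells 1,000/well, compound then virus (~0.5 moi) added 4 h after plating, 44 h culture. Luciferase read 15 sec following 15 min substrate incubation, room temp.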
Pf growth 48h: inhibits P. falciparum growth in the first generation, 48 h; Potency, µM (top dose mostly 28.7 µM), for the others: top-dose activity change, negative = inhibition, most hits filed as inhibitors; AID 504832; hit rate 5.9% among 310,000; P. falciparum luciferase growth in erythrocytes, 48 h; note: % is set by controls: 0 for no effect and ±100 for the full control effect
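Luciferase-expressing parasites in RBCs, 2% Hct / 0.1% parasitemia final; RPMI 1640 + 0.5% Albumax; 37 C, 5% CO2, one generation; luminescence read-out, lower signal = inhibition.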
VACV mCherry inh: vaccinia inhibition (mCherry reporter) | Vaccinia virus mCherry reporter infection, fluorescence | Potency, µM (highest dose often 36.5 µM), inactives show at the highest dose activity change, negative = inhibition, hits mostly inhibitors | hit rate 0.63% among 310,000 | AID 720579; calls by dose curve; tested in A549 cells; note: % is set by controls: 0 for no effect and ±100 for the full control effect; nearly all actives have a fitted effect of over 35% in size
NS1 inh: blocks influenza NS1 protein function; hit rate 0.4% among 270,000; Potency, µM (titrated, usually from 46.1 µM), inactives show at the highest dose activity, positive = more growth; calls by dose curve; note: actives are rising curves; nearly all actives have a fitted effect of over 50% in size
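In this qHTS, NS1 from influenza A is expressed in budding yeast, where it slows growth. Cells are switched from glucose to 2% galactose medium (pH 6.0, -URA), treated with compound, and growth recovery is read at OD600.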
Pf growth 96h: P. falciparum growth inhibition at 96 hours. P. falciparum luciferase reporter growth, 96 h. Potency, µM (titrated, usually from 28.7 µM), inactives show top-dose activity change, negative = inhibition, actives largely listed as inhibitors. hit rate 6.9% among 320,000; note: % is set by controls: 0 for no effect and ±100 for the full control effect
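Two-generation exposure (96 h) targets delayed-death phenotype. Reporter parasites carrying integrated firefly luciferase, in red cells at 2% hematocrit and 0.05% parasitemia final, kept at 37 C, 5% CO2; luminescence loss indicates inhibition.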
Vaccinia Venus: inhibitors of vaccinia virus (Venus reporter) | Vaccinia virus Venus reporter expression, fluorescence | Potency, µM (series often up to 36.5 µM), inactives show at the highest dose activity change, negative = inhibition, hits mostly inhibitors | hit rate 0.46% among 330,000; calls by dose curve; tested in A549 cells; note: % is set by controls: 0 for no effect and ±100 for the full control effect; nearly all actives have a fitted effect of over 30% in size
* marks the source's active call; other numbers are inactive results; i = inactive; ? = inconclusive; . = no result shown; ! = not active in a repeat; [ ] = dose if it differs, or a comment. Unless noted, calls come from the whole dose curve; as a rule, active = well fitted inhibition curve with a large enough effect; inconclusive = small, poorly fitted or top-dose-only effect, or another doubt; inactive = no such curve, though single readings can be large or run the other way. Potency is the fitted concentration of half-maximal effect.

SMILES	HCV inhibitor	Pf growth 48h	VACV mCherry inh	NS1 inh	Pf growth 96h	Vaccinia Venus
CNc1c2c(nn1C)CCCC2	?	28%	0%	2%	6µM*!	-7%
Cc1ccc(C(C(=O)NC2CCCCC2)N(C(=O)Cc2c[nH]c3ccccc23)c2ccccc2)o1 (stereo not drawn)	-10%	9.3µM*	.	7%	?	.
CCCSc1nnc(CNS(=O)(=O)c2ccc(C)cc2)n1C	7%	15%	-14%	4%	29%	-10%
Cc1cc(Cl)c(S(=O)(=O)N2CCCCCC2)cc1OCC(N)=O	-5%	?	?	-18%	?	-20%
C=CCn1c(SCC(=O)c2c(N)n(C3CC3)c(=O)[nH]c2=O)nnc1-c1ccc(OC)cc1	?	?	i	.	?	-1%
CN(C)c1ccc(/C=C/c2cc[n+](C)cc2)cc1	1.8µM*	.	86%	-13%	?	i
Cc1nc(SCC(N)=O)[nH]c(=O)c1Cc1ccc(OC(C)C)cc1	8%	?	-7%	6%	1.7µM*	8%
Cc1cc(C)c2nc(NNC(=O)c3ccc(S(=O)(=O)N4CCCCC4)cc3)sc2c1	6.3µM*	?	?	17%	4.7µM*	?
COc1cccc(-c2c(C(=O)N/N=C/C3CC=CCC3)nnn2-c2nonc2N)c1 (stereo not drawn)	14%	6%	-3%[7.34 µM]	25%	11%	0%[7.34 µM]
CC(C)c1ccc2[nH]c3nc(SCC(=O)N4CCOCC4)nnc3c2c1	-5%	104%	i	.	?	-21%
Cc1nc(C)c(C(=O)C2=C(O)C(=O)N(CCN(C)C)C2c2cccs2)s1 (stereo not drawn)	27%	6%	-15%[1.46 µM]	6%	46%	-8%
COc1ccc(-c2nc3ccc(Br)cn3c2Cc2ccsc2)cc1OC	.	.	i	.	.	-10%
COc1cc(C#N)ccc1OCC(=O)c1ccc2c(c1)OCCO2	?	-20%	.	-13%	?	.
C=C(C)CNC(=S)NNC(=O)CCn1c2cc(Cl)ccc2c2ccc(Cl)cc21	-8%	7.4µM*	i	?	82%	-21%
Cc1nc(N2CCN(C)CC2)c2c(C)c(C(=O)Nc3ccc(C)c(F)c3)sc2n1	8.9µM*	.	.	2%	?	.
COc1cc(CNC(C)c2ccccc2)c(Br)cc1OCC(N)=O (stereo not drawn)	-7%	.	.	-5%	8.3µM*	.
CCN1CCN(C(=O)CCCn2c(C)c3cnn(-c4ccccc4)c(=O)c3c2C)CC1	-30%	.	-6%	9%	2.6µM*	-12%
O=C1Nc2ccccc2/C1=C\c1cccn1-c1ccc(OC(F)(F)F)cc1	0.56µM*	?	.	18%	-17%	.
COc1ccccc1N1CCN(C2CCN(C(=O)c3cccc(F)c3)CC2)CC1	-4%	-15%	-21%	3%	13µM*	-17%
Cc1ccc[n+](CC(=O)c2ccccc2)c1	.	18%	.	18%	-10%	.
CCOC(=O)C1=C(C)NC(C)=C(C(=O)OC)C1c1ccco1 (stereo not drawn)	-10%	?	i	1%	13µM*	-10%
COC(=O)C1=C(C)N(CCCC(=O)O)C(=O)NC1c1ccccc1Cl (stereo not drawn)	24%	.	i	.	.	-14%
Cn1nc(C(=O)Nc2cccc(C(F)(F)F)c2)c2ccccc2c1=O	6%	?	-17%	-38%	39%	-14%
S=C(Nc1ccc(Cl)cc1)N(CCCN1CCOCC1)Cc1ccco1	15%	8%	i	-2%	0%	-19%
Cc1cc(-c2ccccc2)nc2cc(C(=O)Nc3ccc(Cl)c(Cl)c3)nn12	.	.	-26%	.	.	-20%
SMILES	HCV inhibitor	Pf growth 48h	VACV mCherry inh	NS1 inh	Pf growth 96h	Vaccinia Venus
CCOC(=O)CSc1nc2c(c(=O)[nH]c(=O)n2C)n1CCCc1ccccc1	-14%	?	-2%	2%	25%	-10%
COc1ccc(C(=O)CSc2nnc(C3CCCCC3)n2N)c(OC)c1	10µM*	0%	.	-1%	9.3µM*	-26%
Cc1cc(Cl)c(S(=O)(=O)NC2CCCC2)cc1OCC(=O)NC1CCCCC1	7.1µM*	.	.	1%	?	.
COc1cc(/C=C2\SC(=O)N(CC(=O)Nc3ccccc3F)C2=O)cc(Cl)c1O	-12%	?	0%	1%	41%	2%
COc1cccc(C2C3=C(N=c4s/c(=C\c5ccc(O)cc5)c(=O)n42)c2ccccc2CC3)c1OC (stereo not drawn)	-9%	?	i	15%	13µM*	-4%
O=C(Nc1ccc(-c2nc3ccccc3o2)cc1)c1cc(-n2cnnc2)ccc1Cl	?	12µM*	.	4%	15µM*	.
COc1ccc(N2CCN(CC(=O)Nc3ccccc3C(=O)NC(C)c3ccccc3)CC2)cc1 (stereo not drawn)	.	.	i	.	.	-7%
C/C(=N\NC(=S)NCc1ccccc1)c1ccc(C#N)cc1	8%	?	.	-2%	-2%	.
CCOc1ccc(CN2C(=O)c3ccccc3C2C(=O)NCc2cccnc2)cc1 (stereo not drawn)	8%	3%	.	-7%	?	.
Cc1onc(-c2c(Cl)cccc2Cl)c1C(=O)c1c[nH]c(C(=O)NCC2CCCO2)c1 (stereo not drawn)	11µM*	10µM*	-11%	.	?	-10%
CNS(=O)(=O)c1cc(Br)ccc1S(=O)c1ccccc1C(=O)O (stereo not drawn)	17%	3%	0%	3%	0%	1%
CN1CCN(C2=C(Cl)C(=O)c3ccccc3C2=O)CC1	7.1µM*	.	?	.	.	10µM*
COc1ccc(NC(=O)CSc2nnc(C3CCCCC3)n2N)cc1	4%	5%	i[7.34 µM]	-4%	16%	-11%[7.34 µM]
COc1ccc(-c2nnc(-c3cc4ccccc4oc3=O)o2)cc1	4%	13%	-11%	22%	12µM*	2%
O=C(Nc1cccc(C(F)(F)F)c1)c1csc(-c2ccncc2)n1	-8%	?	i	5%	?	-21%
COc1ccc2c(c1)N(CC[C@H]1CCCCN1C)c1ccccc1S2	.	.	.	-8%	.	.
CCNC(=O)C1(C)CCCN(C(=O)c2oc3ccccc3c2C)C1 (stereo not drawn)	.	.	1%	.	.	3%
Cc1ccc(S(=O)(=O)N2CCN(C(=O)c3ccccc3OCc3c(C)noc3C)CC2)cc1	0.56µM*	-29%	.	.	?	.
CCN1CCCc2cc(CN(CCN3CCOCC3)C(=S)Nc3ccccc3C)ccc21	5%	-11%	i	.	?	-23%
C[C@@H]1CN(Cc2ccc3c(c2)CN(C(=O)c2ccc(Oc4ccccc4)o2)CCO3)C[C@H](C)O1	.	.	-29%	.	.	-21%
COC(=O)c1ccc(NC(=O)COC(=O)C2CC(=O)N(Cc3ccccc3)C2)cc1 (stereo not drawn)	15%	-10%	.	-6%	14%	.
CC(=O)O[C@]1(C(C)=O)CCC2C3CCC4=CC(=O)CCC4(C)C3(F)C(O)CC21C (stereo partly drawn)	.	-26%	.	.	?	.
O=C(NCc1ccco1)C(c1cccs1)N(C(=O)C1COc2ccccc2O1)c1cccc(O)c1 (stereo not drawn)	-17%	10µM*	-15%	-11%	?	?
